In PubChem BioAssay:
Active and inactive are the calls of the source.

Legend:
[1] = tested on: Human papillomavirus type 1a protein E7 (residues 44-93); experiment: HPV1a E7 fragment binders on microarrays, primary screen, biochemical, small-molecule microarray, residues 44-93, 635 nm fluorescence (AID 1108); settings: small-molecule microarray binding, fluorescence 635 nm; higher = more signal;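 note: E7 fragment applied at 1 µg/mL in TBST for 1 h at 4 C; score combines spot fluorescence with its signal to noise ratio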
[2] = modulators of HCV replicon luciferase signal, primary screen, HCV replication inhibitor project, Huh7 cells, luciferase reporter (AID 1109); settings: 48 h, higher = more signal;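 note: huh7 hepatoma cells harbouring a luciferase neomycin HCV replicon reporter; luciferase luminescence as measure of HCV replicon replication; test concentration not given here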
[3] = molecular target: Left-right determination factor 2 (Homo sapiens) (UniProt O00292); experiment: LEFTY2 binders on small-molecule microarrays, primary screen, biochemical, small-molecule microarray, 635 nm fluorescence scan (AID 1110); settings: LEFTY2 binding, higher = more signal
[4] = molecular target: Calmodulin-1 (Homo sapiens) (UniProt P0DP23); experiment: CALM1 binders on microarrays, EGTA buffer, profiling panel, biochemical, small-molecule microarray, Cy5-labelled CALM1 (AID 1111); settings: Cy5-CALM1 binding fluorescence, higher = more signal;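 note: labelled calmodulin applied in Tris saline Tween buffer holding calcium plus EGTA and DTT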
[5] = molecular target: Calmodulin-1 (Homo sapiens) (UniProt P0DP23); experiment: calcium-bound CALM1 binders on microarrays, profiling panel, artefact control for SMM control-protein annotation, biochemical, small-molecule microarray, Cy5-labelled CALM1, plus calcium (AID 1112); settings: Cy5-CALM1 binding fluorescence, higher = more signal;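 note: score merges spot fluorescence with signal to noise from triplicate slides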
[6] = small-molecule microarray binders of probe aWnt5a, primary screen, biochemical, biotinylated probe, 635/667 nm fluorescence (AID 1113); settings: higher = more signal;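 note: score merges 667 nm fluorescence intensity with signal-to-noise per printed feature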
[7] = small-molecule microarray binders of probe aShh, primary screen, biochemical, biotinylated probe, 635/667 nm fluorescence (AID 1114); settings: higher = more signal;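 note: probe is biotin-labelled aShh protein from a stem cell growth factor screen; measures binding of labelled protein to compounds printed on the slide; score merges feature fluorescence at 667 nm with signal-to-noise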
[8] = small-molecule microarray binders of probe aNog, primary screen, biochemical, biotinylated probe, 635/667 nm fluorescence (AID 1115); settings: higher = more signal;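 note: probe is biotinylated aNog protein used at 0.15 µg/mL for 1 h at 4 C; z-score combines 667 nm fluorescence of each spot with its signal to noise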
[9] = molecular target: Torsin-1A-interacting protein 1 (Homo sapiens) (UniProt Q5JTV8); experiment: LAP1 binders from COS7 cell lysate, primary screen, small-molecule microarray, 635/667 nm fluorescence (AID 1116); settings: COS7-hLAP1 lysate binding, 635 nm fluorescence, higher = more signal
[10] = molecular target: Alpha-bungarotoxin (Bungarus multicinctus) (UniProt P60615); experiment: alpha-bungarotoxin binders on microarray, profiling panel, artefact control for SMM control protein annotation, biochemical, small-molecule microarray, Alexa647 label, 635/667 nm fluorescence (AID 1117); settings: alpha-BTX-A647 binding fluorescence, higher = more signal
Albumin (Bos taurus) = Albumin (Bos taurus) (UniProt P02769); experiment: bovine serum albumin binders on microarray, profiling panel, artefact control for SMM control protein annotation, biochemical, small-molecule microarray, Alexa647 label, 635/667 nm fluorescence (AID 1118); settings: BSA-A647 binding, fluorescence 635 nm, higher = more signal;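 note: score merges 667 nm emission intensity and signal-to-noise per printed compound spot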
[11] = small-molecule microarray binders of probe aXIP, primary screen, biochemical, NeuroSMM set, 635/667 nm fluorescence (AID 1119); settings: higher = more signal, called active from +8 up or from −8 down;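 note: probe is the protein aXip251-270 applied at 1 µg/mL to compound-printed slides; binding of probe to printed compounds measured as 667 nm fluorescence plus signal to noise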
[12] = small-molecule binders of probe aNOTCH3, primary screen, biochemical, small-molecule microarray, 635/667 nm fluorescence (AID 1120); settings: higher = more signal;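 note: probe is a biotin-tagged antibody raised against NOTCH3 rather than NOTCH3 protein; score merges spot fluorescence near 667 nm with spot signal to noise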
[13] = small-molecule binders of probe aNOTCH2, primary screen, biochemical, small-molecule microarray, 635/667 nm fluorescence (AID 1121); settings: higher = more signal;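 note: score merges feature fluorescence read at 667 nm with its signal to noise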
[14] = molecular target: Carbonic anhydrase 2 (Homo sapiens) (UniProt P00918); experiment: CAII small-molecule binders, profiling panel, biochemical, small-molecule microarray, Alexa647-labelled CAII (AID 1122); settings: CAII-A647 binding fluorescence, higher = more signal
[15] = COS7 lysate on small-molecule microarray, probe aHis, 635 nm (AID 1123); settings: COS7 cell lysate, fluorescence, higher = more signal;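 note: z-score combines 667nm fluorescence intensity with signal-to-noise per printed compound spot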
[16] = compound binding in COS7 lysate, probe aLAP1, primary screen, cell lysate, small-molecule microarray (AID 1124); settings: probe aLAP1, fluorescence, higher = more signal;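 note: lysate comes from COS7 cells expressing LAP1 and is applied at 0.3 µg/mL; score merges spot fluorescence near 667 nm with signal-to-noise over triplicate slides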
Sam68 (KHDRBS1) = experiment: Sam68 small-molecule binders, primary screen, biochemical, small-molecule microarray, 635 nm fluorescence (AID 1125); settings: small-molecule microarray binding, higher = more signal;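 note: score merges 667 nm channel intensity with signal to noise over triplicate slides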
[17] = tested on: Chordin-like protein 2 (CHRDL2); experiment: CHRDL2 small-molecule binders, primary screen, biochemical, small-molecule microarray, 635 nm fluorescence (AID 1126); settings: small-molecule microarray binding, fluorescence 635 nm; higher = more signal;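 note: printed compound slides probed with Chrdl2 protein at 4 µg/mL for 1 h at 4 C; score merges 667 nm emission intensity with signal to noise over three replicate slides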
[18] = molecular target: Concanavalin-A (Canavalia ensiformis) (UniProt P02866); experiment: ConA small-molecule binders, primary screen, artefact control for SMM control protein annotation, biochemical, small-molecule microarray, Alexa647 label, 635 nm (AID 1127); settings: ConA-A647 binding fluorescence, higher = more signal;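 note: z combines 667 nm emission intensity with signal-to-noise across three replicate slides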
Chain of Concanavalin-A (Canavalia ensiformis) (P02866 whole entry, looked up): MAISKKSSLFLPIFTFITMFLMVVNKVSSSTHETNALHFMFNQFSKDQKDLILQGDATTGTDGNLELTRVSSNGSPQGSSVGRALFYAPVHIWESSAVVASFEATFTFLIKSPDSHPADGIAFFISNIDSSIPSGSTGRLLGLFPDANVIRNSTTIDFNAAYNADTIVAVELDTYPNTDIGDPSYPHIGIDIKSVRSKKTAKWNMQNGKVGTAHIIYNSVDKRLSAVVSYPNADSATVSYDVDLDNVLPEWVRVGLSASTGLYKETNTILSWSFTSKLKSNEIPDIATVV

Chain of Albumin (Bos taurus) (P02769 whole entry, looked up): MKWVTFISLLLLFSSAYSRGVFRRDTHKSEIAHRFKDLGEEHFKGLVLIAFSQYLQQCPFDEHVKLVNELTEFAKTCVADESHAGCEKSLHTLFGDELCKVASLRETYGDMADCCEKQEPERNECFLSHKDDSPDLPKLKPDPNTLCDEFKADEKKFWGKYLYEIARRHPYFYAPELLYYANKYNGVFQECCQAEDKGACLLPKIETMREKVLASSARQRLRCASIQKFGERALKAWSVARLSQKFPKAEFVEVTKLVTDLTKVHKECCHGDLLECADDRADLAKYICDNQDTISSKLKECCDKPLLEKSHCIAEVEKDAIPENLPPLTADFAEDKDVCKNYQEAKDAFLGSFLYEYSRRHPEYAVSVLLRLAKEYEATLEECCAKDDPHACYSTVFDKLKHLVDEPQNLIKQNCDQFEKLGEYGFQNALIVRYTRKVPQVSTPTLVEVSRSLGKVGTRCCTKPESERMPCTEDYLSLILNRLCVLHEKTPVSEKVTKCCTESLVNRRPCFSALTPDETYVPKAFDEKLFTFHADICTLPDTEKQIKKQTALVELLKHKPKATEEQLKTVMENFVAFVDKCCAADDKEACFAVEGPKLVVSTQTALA
Chain of Left-right determination factor 2 (Homo sapiens) (O00292 whole entry, looked up): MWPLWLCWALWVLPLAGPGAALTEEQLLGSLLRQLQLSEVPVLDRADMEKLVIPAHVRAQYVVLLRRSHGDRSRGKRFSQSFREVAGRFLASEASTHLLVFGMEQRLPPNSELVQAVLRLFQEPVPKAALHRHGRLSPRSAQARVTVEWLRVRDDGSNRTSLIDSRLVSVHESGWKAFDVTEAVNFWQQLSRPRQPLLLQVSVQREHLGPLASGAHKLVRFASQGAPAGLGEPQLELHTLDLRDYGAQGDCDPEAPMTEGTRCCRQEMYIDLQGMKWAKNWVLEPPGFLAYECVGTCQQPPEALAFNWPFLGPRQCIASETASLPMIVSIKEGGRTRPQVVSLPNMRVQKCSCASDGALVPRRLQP
Chain of Torsin-1A-interacting protein 1 (Homo sapiens) (Q5JTV8 whole entry, looked up): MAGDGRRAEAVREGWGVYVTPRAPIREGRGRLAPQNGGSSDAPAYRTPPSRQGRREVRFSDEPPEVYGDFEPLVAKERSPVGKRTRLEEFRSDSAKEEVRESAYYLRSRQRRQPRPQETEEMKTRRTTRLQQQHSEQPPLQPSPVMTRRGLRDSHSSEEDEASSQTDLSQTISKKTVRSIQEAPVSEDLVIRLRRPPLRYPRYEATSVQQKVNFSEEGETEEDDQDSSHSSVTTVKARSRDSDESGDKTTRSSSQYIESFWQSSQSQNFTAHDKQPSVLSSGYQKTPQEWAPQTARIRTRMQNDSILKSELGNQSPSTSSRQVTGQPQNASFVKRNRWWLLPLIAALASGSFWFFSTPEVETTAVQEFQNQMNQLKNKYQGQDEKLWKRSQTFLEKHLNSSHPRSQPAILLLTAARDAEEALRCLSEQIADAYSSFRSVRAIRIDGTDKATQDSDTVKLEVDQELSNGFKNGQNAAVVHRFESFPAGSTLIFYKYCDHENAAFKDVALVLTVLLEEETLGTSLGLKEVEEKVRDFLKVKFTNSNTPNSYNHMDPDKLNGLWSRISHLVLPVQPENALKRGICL
Chain of Alpha-bungarotoxin (Bungarus multicinctus) (P60615 whole entry, looked up): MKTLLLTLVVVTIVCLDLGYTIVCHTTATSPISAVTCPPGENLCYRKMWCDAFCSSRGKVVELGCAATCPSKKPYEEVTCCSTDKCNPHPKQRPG

Row | SMILES | composite z-score [1] | z-score [2] | composite z-score [3] | composite z-score [4] | composite z-score [5] | composite z-score [6] | composite z-score [7] | composite z-score [8] | composite z-score [9] | composite z-score [10] | composite z-score (Albumin (Bos taurus)) | composite Z-score [11] | composite z-score [12] | composite z-score [13] | composite z-score [14] | composite z-score [15] | composite z-score [16] | composite z-score (Sam68 (KHDRBS1)) | composite z-score [17] | composite z-score [18]
1 | COCC(=C=CC[C@H](O)c1ccc(OCCO)cc1)C[C@H](O)c1ccccn1 | 0.131 | -0.932 | -0.454 | -0.581 | -0.705 | -0.186 | 0.235 | 0.0516 | 0.925 | -0.458 | -0.769 | 1.14 (inactive) | -0.217 | -0.0942 | 0.603 | 0.257 | -0.0662 | 0.359 | -0.6 | 0.0109
2 | C=CCNC(=O)[C@@H]1[C@H]2C(=O)O[C@H](c3ccccc3)[C@H](c3ccccc3)N2[C@H](c2ccc(OCCO)cc2)[C@@]12C(=O)N(C(=O)OCCOC)c1ccc(C#CC3(O)CCCCCC3)cc12 | 0.692 | -2.29 | 0.507 | 1.82 | 1.11 | 0.0267 | 0.293 | 0.166 | 1.2 | 1.97 | 0.801 | 1.7 (inactive) | 0.353 | -0.0502 | 0.572 | 1.5 | 0.568 | 1.3 | -0.0335 | 1.07
3 | C[C@@H]1NC(=O)CC=C[C@@H](C)[C@@H]2C=C[C@H](O)[C@@H](COC(=O)[C@H](C)NC(=O)CC=C[C@@H](C)[C@@H]3C=C[C@H](O)[C@@H](COC1=O)O3)O2 | 0.0804 | 0.128 | 0.0183 | -0.417 | -0.0969 | -0.172 | -0.426 | -0.134 | -0.166 | -0.64 | -0.942 | -0.0764 (inactive) | -0.0328 | -0.179 | -0.0551 | -0.384 | -0.0401 | -0.116 | 0.786 | -1.2
4 | CCCC=C(CCC)[C@@H](NS(=O)(=O)c1ccc(-c2ccccc2)cc1)c1ccc(C(=O)OC)cc1 | 0.17 | -1.35 | 0.0185 | 0.601 | 0.581 | -0.104 | 0.0796 | 0.119 | 0.756 | -0.214 | -0.0722 | -0.682 (inactive) | -0.0846 | -0.0651 | -0.291 | 0.257 | 0.515 | -0.829 | -0.705 | 0.115
5 | C[N+](C)(C)CCCC[C@@H]1NC(=O)[C@H]2C[C@@H](C(=O)NCc3ccc(F)cc3)[C@@H](c3cccc(OCCO)c3)N2C1=O | 0.276 | 0.328 | 0.503 | 0.884 | 0.869 | -0.0522 | -0.0904 | 0.0519 | 1.42 | 1.15 | 0.392 | 1.57 (inactive) | -0.0328 | -0.179 | 0.811 | 1.48 | 0.633 | 1.15 | 0.864 | 1.08
